Source: PubChem (National Center for Advancing Translational Sciences (NCATS))
In the library only some 1.3% were active in any assay of this set; here they are far more common.
Mito fusion act = blocks mitochondrial division or promotes mitochondrial fusion. Potency, µM (highest dose often 46.1 µM), actives largely listed as activators. AID 485298. 320,000 tested, 0.23% active. S. cerevisiae fusion-defective mutant growth rescue, CellTiterGlo 48 h; also: nearly all actives have a fitted effect of over 45% in size
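Temperature-sensitive fusion-defective S. cerevisiae (e.g. fzo1-1, mgm1-5) were grown with compound in YPEG medium (3% ethanol, 3% glycerol) for 48 hours at 37C. Growth rescue was measured as viability by CellTiterGlo luminescence after 10 minutes at ambient.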
PTHR1 agonist = agonists of human PTHR1 parathyroid hormone receptor. Q03431. HEK293 GP2 PTHR1 cells, GloSensor cAMP luminescence, 1 h. Potency, µM (highest dose often 115 µM), hits mostly activators. 410,000 tested, 0.075% active. AID 743266; also: nearly all actives have a fitted effect of over 55% in size
Target sequence (Q03431 whole entry, looked up): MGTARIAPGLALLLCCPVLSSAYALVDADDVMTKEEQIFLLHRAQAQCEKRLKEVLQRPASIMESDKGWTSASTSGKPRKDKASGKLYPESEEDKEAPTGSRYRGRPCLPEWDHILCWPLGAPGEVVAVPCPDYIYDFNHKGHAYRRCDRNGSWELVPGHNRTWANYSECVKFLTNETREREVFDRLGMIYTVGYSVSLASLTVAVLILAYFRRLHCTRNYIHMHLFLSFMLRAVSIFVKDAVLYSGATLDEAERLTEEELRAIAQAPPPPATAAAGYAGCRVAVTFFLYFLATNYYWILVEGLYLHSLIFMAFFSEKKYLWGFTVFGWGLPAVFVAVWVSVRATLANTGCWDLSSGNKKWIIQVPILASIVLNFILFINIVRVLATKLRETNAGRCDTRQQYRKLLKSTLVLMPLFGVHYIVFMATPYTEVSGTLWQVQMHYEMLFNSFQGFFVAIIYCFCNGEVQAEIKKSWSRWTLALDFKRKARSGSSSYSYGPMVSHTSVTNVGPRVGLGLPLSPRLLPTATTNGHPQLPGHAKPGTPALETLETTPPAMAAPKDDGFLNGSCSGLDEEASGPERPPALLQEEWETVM
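HEK-293-derived GP2 cells expressing PTHR1 and a GloSensor cAMP reporter, 3,000/well, plated overnight, given luciferin plus IBMX (each 0.5 mM as added) for 1 h at 37 °C, then compound for 1 h at 37 °C. Luminescence was read after 15 min at room temperature.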
BRCA1 expr act = increases BRCA1 expression | MCF7-BRCA1-FFLuc reporter, luminescence, 48 h; response scale: scaled: vehicle 0%, 10 µM genistein 100% | Potency, µM (top dose mostly 46.1 µM), most hits filed as activators | 380,000 tested, 1.1% active | AID 624202; also: nearly all actives have a fitted effect of over 80% in size
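Compounds are tested at multiple concentrations on MCF7 BRCA1-luciferase reporter cells seeded at 2000 per well; after 48 h, a single luminescence end-point is taken and curves fitted to the normalized data.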
IL-2 act = activates IL-2 in a cell-based reporter assay | IL-2 activation reporter assay, cell-based qHTS; stimulated with anti-CD3/CD4/CD28 beads; in transgenic mouse T cells | activation, % (series mostly up to about 46 µM) | 360,000 tested, 0.065% active | AID 652025; in the data active = activation above about 50%; inconclusive = mostly about 30% to 49%
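EGFP and DsRed fluorescence is measured by plate cytometry in unstimulated transgenic mouse T cells exposed to compound for 60 minutes, then stimulated 18 hours at 37 degrees C with anti-CD3/anti-CD4 beads plus anti-CD28.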
TCR act = activates T cell receptor signaling | 330,000 tested, under 10 active | Potency, µM (doses to about 9.22 µM), actives largely listed as activators | AID 504894 | primary human leukocytes, anti-CD3, IL-2 HTRF, 48 h
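IL-2 release read by HTRF sandwich (Eu cryptate donor, d2 acceptor, 665 nm emission) after 48 hr exposure of primary human leukocytes to compound together with anti-CD3 beads in the absence of co-stimulatory signals.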
BCR signal inh = blocks chronic active B-cell receptor signaling; ABC-DLBCL IkBa-CBG/CBR reporter, luminescence ratio, 4 h; Potency, µM (highest dose often 46.1 µM), actives largely listed as inhibitors; 340,000 tested, 0.05% active; active = well fitted inhibition curve with a large enough effect in the signal ratio, with a control signal flat, not every such curve was filed as active; inconclusive = small, poorly fitted or top-dose-only effect, or effect the other way, or a change in a side signal; the % refers to the signal ratio
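Doxycycline induced both beetle luciferases in TMD8 lymphoma cells; IKK-driven degradation limits the IkappaBalpha-fused green signal, while red luminescence normalises for cell number and nonspecific effects. Compounds tested up to 46 uM, 4 hrs.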
Hits are given with their value; – = inactive; ? = inconclusive; · = no result given; ! = not confirmed by another sample. Unless noted, calls follow the shape of the dose curve; as a rule, active = well fitted curve in the direction sought with a large enough effect; inconclusive = small, poorly fitted or top-dose-only effect, or another doubt; inactive = no such curve, though single readings can be large; an effect the other way counts as inactive or inconclusive.

SMILES | Mito fusion act | PTHR1 agonist | BRCA1 expr act | IL-2 act | TCR act | BCR signal inh
Cc1ccccc1N(C)S(=O)(=O)c1nnc(NC(=O)c2ccccc2F)s1 | 5.6µM | – | – | – | – | –
Cc1ccc(NC(=O)Nc2ccc3c(c2)OCO3)c(Br)c1 | – | – | 1.78µM | – | – | –
CCc1ccc(-c2csc(NC(=O)Oc3ccccc3)n2)cc1 | – | – | 7.9µM | – | – | ?
CC1CCC(NC(=O)c2cc3c(s2)CCCC3)CC1 (stereo not drawn) | ? | – | 3.98µM | – | – | –
CCOc1ccc(-n2c(SCC(=O)Nc3ccc4c(c3)OCCO4)nc3c([nH]c4ccccc43)c2=O)cc1 | · | – | – | · | · | ·
O=[N+]([O-])c1nn(-c2ccc3c(c2)OCCO3)n(O)c1=NC1CCCCC1 | 12.6µM | – | – | – | – | ?
CCC(Oc1ccccc1)C(=O)O/N=C(\N)c1ccc(OC)c(OC)c1 (stereo not drawn) | – | – | – | – | – | –
O=C(NNC(=O)c1ccccc1Cl)c1cccs1 | – | – | ? | – | – | –
COc1ccc(CC(=O)NO)cc1OC | · | · | – | · | · | ·
COc1cc2nc(N3CCCCC3)nc(NC(C)C)c2cc1OC | · | · | – | · | · | ·
COCCc1nc2ccc(C(=O)N3CCCCC3COC)cc2o1 (stereo not drawn) | – | – | – | – | – | –
CCN(CC)CCNC(=O)c1ccc2c(c1)NC(=O)C(CS(=O)(=O)Cc1cccc(Br)c1)N2 (stereo not drawn) | · | ? | · | · | · | –
CC(C)(C)[C@H]1C=C(C(=O)NCc2nc3ccccc3[nH]2)O[C@@H](OCCCCO)C1 | 5.62µM | – | – | – | – | ?
O=C1c2ccccc2NC(c2ccc(-c3cccs3)o2)N1O (stereo not drawn) | – | – | ? | – | – | ?
Cc1cc(NCc2ccccc2)n2ncc(-c3ccccc3)c2n1 | – | – | ? | – | – | ?
CCOc1ccc(CNC(=O)C2CCN(C(=O)N3CC(CC)Oc4ccc(C)cc43)CC2)cc1OC (stereo not drawn) | · | – | · | · | · | ·
COC(=O)c1cccc(NC(=O)CCc2ccccc2)c1 | – | – | 7.9µM | – | – | ?
Cc1ccc(NC(=O)CCN2C(=O)c3ccccc3Sc3ncccc32)cc1 | – | 50µM! | – | – | – | –
C=CC(=O)N1CCC[C@@H](n2nc(-c3ccc(Oc4ccccc4)cc3)c3c(N)ncnc32)C1 | · | · | – | · | · | ·
COc1cc2ncnc(N3CCN(C(=O)Nc4ccc(Oc5ccccc5)cc4)CC3)c2cc1OC | · | · | – | · | · | ·
CCc1ccc(C(=O)CN2C(=O)NC3(CCc4ccccc43)C2=O)cc1 (stereo not drawn) | – | – | – | – | – | –
O=C1CCn2nc(-c3ccc(Cl)cc3)cc2N1 | – | – | 3.98µM | – | – | ?
CCOC(=O)C1CCN(C(=O)Nc2ccc(OC(F)(F)F)cc2)CC1 | – | – | 12.6µM | – | – | ?
CC(=O)NCCNC(=O)c1ccc2c(=O)n(CCc3ccccc3)c(=O)[nH]c2c1 | · | – | 4.47µM | · | · | ·
Cc1ccc(S(=O)(=O)N2CCN(Cc3ccccc3Cl)CC2)cc1 | · | – | · | · | · | ·
SMILES | Mito fusion act | PTHR1 agonist | BRCA1 expr act | IL-2 act | TCR act | BCR signal inh
O/N=C(\c1ccccn1)C1CC1c1ccccc1 (stereo not drawn) | – | – | – | – | – | –
NC(=O)c1sc2nc3c(cc2c1N)CCC3 | – | – | 8.9µM | – | – | –
Cc1ccc(NC(=O)CSc2nnc(-c3cc4occc4n3C)n2-c2ccccc2C)c(Cl)c1 | · | – | · | · | · | ·
CCn1cnc2cc(NC(=O)c3cccs3)ccc21 | – | – | 12.6µM | – | – | ?
C=C1C=C(C)n2ncc(C(=O)Nc3cccc4cnccc34)c2N1 | · | · | – | · | · | ·
O=C(NC1CCCC1)C1CC(c2ccc(F)cc2)=NO1 (stereo not drawn) | – | – | 10µM | – | – | –
CCc1nnc(NC(=O)c2ccc(COc3ccc(C)cc3)o2)s1 | – | – | 5.01µM | – | – | –
COc1ccc(-c2cn3nc(SCC(=O)NC4CCCCC4)ccc3n2)cc1 | – | – | 1.3µM | – | – | –
COC(=O)c1ccc(NC(=O)Nc2ccc(F)cc2F)cc1 | – | – | 3.16µM | – | – | –
c1cc(-c2noc(CC3CCCCC3)n2)ccn1 | – | – | – | – | – | ?
CCCC(=O)Nc1ccc2oc(-c3cncc(Br)c3)nc2c1 | – | – | 3.2µM | – | – | –
Cc1nn(-c2ccccc2)c(Cl)c1/C=N/NC(=O)c1ccccc1F | – | – | 11µM | – | – | ?
O=C(C[n+]1ccccc1Cl)c1ccc(O)c(O)c1 | · | · | – | · | · | ·
CN(C)/C=C/C(=O)c1ccc(-n2cccc2)cc1 | – | – | 7.94µM | – | – | –
Cc1ccc(C2(c3noc(CN(C)Cc4cccnc4)n3)CCCC2)cc1 | 28µM | – | – | – | – | –
CCOC(=O)c1ccc(CNC(=O)C2CCC(=O)N(CCc3ccccc3)C2)o1 (stereo not drawn) | – | – | – | – | – | –
CNc1ncc(C(=O)c2ccc(-c3ccccc3)cc2)s1 | – | – | 2.8µM | – | – | ?
O=C(O)c1ccc2noc(-c3ccccc3)c2c1 | – | – | 4µM | – | – | ?
COc1cc(C(=O)NC2=NCCS2)cc(OC)c1OC | – | – | – | – | – | –
Cc1cc(NC(C)c2ccccc2)n2ncc(-c3ccccc3)c2n1 (stereo not drawn) | – | – | 6.3µM | – | – | ?
CS(=O)(=O)N1CCc2cc(C(=O)OCC(=O)c3ccccc3)ccc21 | – | – | 10µM | – | – | –
COc1cccc(-c2csc(NC(C)=O)n2)c1 | – | – | 13µM | – | – | –
CCCCCCSc1ccc(-c2nc3ccccn3c2NCCCC)cc1 | – | – | – | – | – | –
COc1ccc(OCc2cc(C(=O)N3CCCCCC3)no2)c(Cl)c1 | – | – | ? | – | – | –
